Laboratory results as given in PubChem BioAssay (NCI).
This is part of a sample that, as a whole, favours compounds with a hit. Of some 83,000 tested, about 20% had one in any assay.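 The test compound was applied at a single concentration to cells in 96-well plates for 48 hours, and percent growth was recorded.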 Values without a mark were called inactive. Calls of active or inactive are those of the source. How the source made its calls: active means growth percent below 10; inactive means the rest.

Legend:
Test in all cases: NCI-60 one-dose screen, 48 h (100 = growth as untreated, 0 = no growth, -100 = all killed)
Conditions in all cases: 10 µM unless noted
[1] = test system: RPMI-8226 leukemia
[2] = test system: OVCAR-8 ovarian
[3] = test system: OVCAR-5 ovarian
[4] = test system: OVCAR-4 ovarian
[5] = test system: SK-OV-3 ovarian
[6] = test system: IGROV1 ovarian
[7] = test system: OVCAR-3 ovarian
[8] = test system: HS 578T breast
[9] = test system: NCI/ADR-RES ovarian

| SMILES | growth [1] | growth [2] | growth [3] | growth [4] | growth [5] | growth [6] | growth [7] | growth [8] | growth [9] |
| --- | --- | --- | --- | --- | --- | --- | --- | --- | --- |
| CCN1C(=O)N(CC)C2Nn3c(s/c(=C4\C(=O)N(C)c5ccccc54)c3=O)=NC21 (stereo not given) | 48.2% | 38% | 53.8% | 59.6% | 63.4% | 43.3% | 8.52% (active) | 38.3% | 6.8% (active) |
| COc1cc2nc(Cl)nc(Nc3ccc(S(=O)(=O)Nc4nccs4)cc3)c2cc1OC | 107% | 97.3% | 111% | 103% | 101% | 107% | 116% | 99.5% | 104% |
| Cc1nc2ccccc2n1CC1NC(=O)NC1=O (stereo not given) | 106% | 96.4% | 99.3% | 102% | 95.9% | 104% | 105% | 102% | 107% |
| CCN(CCNc1ccc(C)c2sc3ccccc3c(=O)c12)CC(C)(C)O | 13.5% | 87.1% | 79.4% | 95.7% | 76.3% | 79.4% | 103% | 59.5% | 70.9% |
| O=C(O)c1ccc2c(c1)CCC2 | 99.8% | 107% | 105% | 107% | 107% | 103% | 119% | 134% | 111% |
| CC1(C)CC(=O)CC2(C1)N=C(N)Nc1nc3ccccc3n12 (stereo not given) | 94.4% | 104% | 98.7% | 91.7% | 101% | 90.5% | 111% | 137% | 106% |
| COc1ccc2nc(NNC(=O)c3cnccn3)c3cccn3c2c1 | 0.953% (active) | 5.98% (active) | 4.68% (active) | -7.44% (active) | -1.5% (active) | -35% (active) | 1.47% (active) | 43.8% | -13.4% (active) |
| NC[C@H](O)c1ccc(O)c(O)c1 | 104% | 96.3% | 84.4% | 123% | 102% | 118% | 108% | 113% | 92.1% |
| c1csc(-c2c3ccc(=[N+]4CCCCC4)cc-3oc3cc(N4CCCCC4)ccc23)c1 | -39.1% (active) | -33.5% (active) | -83.1% (active) | -54.3% (active) | -89% (active) | -67.1% (active) | -96.9% (active) | -20.7% (active) | -38.9% (active) |
| COc1cccc(-c2nc3sccn3c2-c2ccnc(NCCNS(=O)(=O)c3cccc(F)c3)c2)c1 | -25.3% (active) | 12.7% | 71.4% | 21.5% | 45.9% | 31.6% | 36.7% | 27.9% | 12.6% |
| O=C1CCC2=C3C4CCCCC4C(=O)C4CCCC(OC2C1)C34 (stereo not given) | -4.93% (active) | 6.21% (active) | 108% | 22.1% | 78.4% | -2.77% (active) | -28.8% (active) | 26.5% | 3.01% (active) |
| O=C(N/N=C/C=C/c1ccc([N+](=O)[O-])o1)c1cc2ccccc2cc1O | -11.2% (active) | 0.564% (active) | -1.58% (active) | -100% (active) | -13.5% (active) | -62.6% (active) | -54.8% (active) | -4.48% (active) | 0.815% (active) |
| CCN(CC)c1ccc2nc3c4ccccc4c(=NC(=O)c4ccccc4-c4c5ccc(N(CC)CC)cc5[o+]c5cc(N(CC)CC)ccc45)cc-3oc2c1 | 1.89% (active) | 43.8% | 73% | -47.4% (active) | 78.9% | -66.6% (active) | -50.1% (active) | 63.3% | 51.5% |
| CN(c1ccccc1)c1ccc2c(c1)OCCC21CC1Nc1cnccc1C(=O)O (stereo not given) | 82.6% | 54.9% | 96.2% | 75.3% | 69.1% | 75.1% | 77.1% | 80.8% | 73.8% |
| CC1=C([Se]CC(OC(=O)[C@@H](CO)NC(=O)OC(C)(C)C)C(=O)NC(C)(C)C)C(=O)c2ccccc2C1=O (stereo not given in full) | -33.7% (active) | -84.9% (active) | -100% (active) | -100% (active) | -100% (active) | -100% (active) | -100% (active) | -37.1% (active) | -94.7% (active) |
| O=C1/C(=C\c2cccnc2)SC(=S)N1CCc1ccc(O)cc1 | 16.7% | 62.6% | 58.8% | 64% | 96.4% | 62.9% | 35.7% | 74.7% | 47.9% |
| O=C1Nc2ccccc2/C1=C/c1cn(C(=O)c2ccc(Cl)cc2)c2ccccc12 | 74.5% | 95.1% | 110% | 78.3% | 104% | 72.7% | 98.7% | 106% | 104% |
| CC(=O)O[C@]1(C(C)=O)CCC2C3C[C@H](C)C4=CC(=O)CC[C@]4(C)C3CC[C@@]21C (stereo not given in full) | 58.9% | 91.7% | 90.6% | 93% | 81.9% | 81.6% | 115% | 130% | 79.6% |
| CCN1C(=O)N(CC)C2C1NN=c1s/c(=C\c3cccs3)c(=O)n12 (stereo not given) | 37.7% | 16.9% | 41.3% | 53.2% | 45.6% | 27.4% | -17.5% (active) | 22.5% | -16.5% (active) |
| Oc1ccc(CN2CCC(N3CCOCC3)CC2)c2cccnc12 | 7.8% (active) | 19% | 48.8% | 30.9% | 36.1% | 34.9% | 29.9% | 24.4% | 48.3% |
| CCc1c2c(nc3ccc(OC(=O)OCc4ccc(B5OC(C)(C)C(C)(C)O5)cc4)cc13)-c1cc3c(c(=O)n1C2)COC(=O)[C@]3(O)CC | 8.86% (active) | 0.492% (active) | -16% (active) | 11.1% | 3.1% (active) | 6.81% (active) | -17.5% (active) | 20.7% | -0.875% (active) |
| COCCc1ccc(OCC(O)CNC(C)C)cc1 (stereo not given) | 98.1% | 101% | 110% | 98.8% | 106% | 104% | 118% | 101% | 105% |
| CN(C)CCNc1nc2ccccc2c2c1c1c(n2Cc2ccccc2)-c2ccccc2C1=O | -72.7% (active) | -53% (active) | -74.7% (active) | -93.6% (active) | -92.5% (active) | -72.9% (active) | -79.2% (active) | -90.4% (active) | -72.6% (active) |
| O=C(CCc1nnc(CN(c2ccccc2)c2ccccc2)o1)c1nc2ccccc2[nH]1 | 70.7% | 88.3% | 108% | 82.9% | 96.2% | 74.6% | 95% | 92.3% | 91.4% |
| Cc1ccccc1NC(=O)N/C(N)=N/c1nc(-c2cccc([N+](=O)[O-])c2)cs1 | 34.1% | 67.3% | 76.3% | 56.5% | 57.2% | 37.1% | 26.9% | 11.2% | 2.74% (active) |
| N#Cc1c(N)nc2c(C#N)c(NC(=O)c3ccccc3)nn2c1-c1ccccc1 | 44.1% | 77% | 105% | 88.8% | 96.8% | 59.1% | 89.5% | 94.7% | 85.5% |
| NC(=O)c1ccc[n+]([C@@H]2O[C@H](COP(=O)([O-])OP(=O)(O)OC[C@H]3O[C@@H](n4cnc5c(N)ncnc54)[C@H](O)[C@@H]3O)[C@@H](O)[C@H]2O)c1 | 97.6% | 96.8% | 107% | 106% | 113% | 109% | 107% | 107% | 99.2% |
| Cc1cc(C(=O)c2ccccc2)c(C)c2c1[nH]c1ccc(Cl)cc12 | -0.677% (active) | 21.9% | 43.5% | 43.5% | 38% | 19.1% | -51% (active) | 33.2% | 7.25% (active) |
| COc1cccc(-c2nc3sccn3c2-c2ccnc(NCCNS(=O)(=O)c3ccc(C(F)(F)F)cc3)c2)c1 | 3.52% (active) | 27.1% | 88% | 16.3% | 40.5% | 45.2% | 40.7% | 30.5% | 19.9% |
| O=C1/C(=C/c2ccccc2)CCc2nc3ccccc3c(/C=C/c3ccc(Cl)cc3)c21 | 75.9% | 87.7% | 108% | 80.5% | 81.8% | 72.3% | 90.1% | 104% | 89.4% |
